LmPK inhibitor = LmPK (Leishmania mexicana) enzyme inhibition | 0.37% of 290,000 active | purified LmPK, Kinase-Glo ATP luminescence, 1 h | Potency, µM (titrated, usually from 57.5 µM), inactives show at the highest dose activity change, negative = inhibition, actives largely listed as inhibitors; also: potency is read from the fitted curve at half-maximal effect; % is scaled to controls: 0 for no effect and ±100 for the full control effect
Target sequence (Q27686 whole entry, looked up): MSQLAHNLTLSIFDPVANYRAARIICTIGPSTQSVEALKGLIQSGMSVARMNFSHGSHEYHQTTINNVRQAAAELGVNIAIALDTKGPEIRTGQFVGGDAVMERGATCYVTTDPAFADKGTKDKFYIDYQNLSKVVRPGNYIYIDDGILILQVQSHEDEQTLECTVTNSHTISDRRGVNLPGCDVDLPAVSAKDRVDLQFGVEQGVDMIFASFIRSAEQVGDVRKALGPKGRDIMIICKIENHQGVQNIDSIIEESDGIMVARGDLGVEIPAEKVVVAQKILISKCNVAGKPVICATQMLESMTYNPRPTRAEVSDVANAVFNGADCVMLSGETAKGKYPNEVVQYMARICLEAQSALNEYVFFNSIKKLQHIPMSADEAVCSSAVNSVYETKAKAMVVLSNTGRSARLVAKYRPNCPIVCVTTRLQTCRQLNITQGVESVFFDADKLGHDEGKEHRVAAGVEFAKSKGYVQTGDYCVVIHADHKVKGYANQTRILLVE
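0.1 nM LmPK, 0.5 mM PEP, 0.1 mM ADP; 50 mM imidazole pH 7.2, 7 mM MgCl2, 50 mM KCl; 1 h RT. Kinase-Glo luminescence readout, normalized to no-enzyme (full inhibition) and uninhibited wells.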
Shiga inhibitor = blocks Shiga toxin action in Vero cells. Vero cells, Shiga toxin protein synthesis inhibition reporter. inhibition, % at 38.7 µM. 9.2% of 290,000 active. AID 2315; in the data active = inhibition mostly above about 28%, no sharp cut-off; inactive = mostly below about 43%; also: 0% is about no effect
Pf growth 48h = P. falciparum growth inhibition at 48 hours (one generation). P. falciparum luciferase growth in erythrocytes, 48 h. Potency, µM (top dose mostly 28.7 µM), without a hit: at the top dose activity change, negative = inhibition, most hits filed as inhibitors. 5.9% of 310,000 active. AID 504832; also: potency is read from the fitted curve at half-maximal effect; % is scaled to controls: 0 for no effect and ±100 for the full control effect
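Parasite viability was followed by luminescence of a genomically integrated firefly luciferase. Cultures held 0.1% parasitemia at 2% hematocrit (final), incubated under 5% CO2 at 37 C.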
CHX counter = counter-screen hit for Shiga toxin inhibitors, cycloheximide. max response, %. 12% of 300,000 active. cell reporter, cycloheximide protein synthesis inhibition counterscreen; in the data active = max response mostly above about 13%, no sharp cut-off; inactive = mostly below about 14%; also: read at 38.3 µM for the half of the compounds with a filed dose; 0% is about no effect
Pf growth 96h = P. falciparum growth inhibition at 96 hour, primary screen for plastid delayed-death inhibitors | P. falciparum luciferase reporter growth, 96 h | Potency, µM (doses to about 28.7 µM), for inactives: at the highest dose activity change, negative = inhibition, actives largely listed as inhibitors | 6.9% of 320,000 active | AID 504834; also: potency is read from the fitted curve at half-maximal effect; % is scaled to controls: 0 for no effect and ±100 for the full control effect
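Readout is luminescence from an integrated firefly luciferase in P. falciparum. Red cells, 2% hematocrit and 0.05% parasitemia final, were cultured with compound through two parasite generations (96 hours) at 37 C, 5% CO2.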
An asterisk follows results filed as active; [ ] = another dose, or the depositor's remark. Most compounds without a hit are left out; they make up all but 22% or so of the library. Unless noted, calls follow the shape of the dose curve; as a rule, active = well fitted inhibition curve with a large enough effect; inconclusive = small, poorly fitted or top-dose-only effect, or another doubt; inactive = no such curve, though single readings can be large or run the other way.

Results for Cn1nc(-c2ccccc2)c(-c2nc(-c3ccccc3Cl)no2)c1Cl ?
LmPK inhibitor: -0.8%; Shiga inhibitor: -4.1; CHX counter: -2.0; Pf growth 96h: 17.2%

How did CCN(CC)C(=S)SCC(=O)c1ccc(Br)cc1 do in these assays?
LmPK inhibitor: 0.2%; Shiga inhibitor: 166.9*; Pf growth 48h: 61.4%; CHX counter: 107.0*; Pf growth 96h: 7.8%

What do the screens show for `COc1ccccc1C(c1nnnn1C(C)(C)C)N1CCN(C(=O)c2ccco2)CC1` (configuration not stated)?
LmPK inhibitor: 4.7%; Shiga inhibitor: -7.3; Pf growth 48h: 4.65µM*; CHX counter: 5.6; Pf growth 96h: inconclusive

What do the screens show for `Cc1ccc(-c2csc(N/N=C/c3ccco3)n2)cc1`?
LmPK inhibitor: 2.6%; Shiga inhibitor: 72.9*; Pf growth 48h: inconclusive; CHX counter: 35.4*; Pf growth 96h: inconclusive

How did O=C(Cn1cc(C(F)(F)F)ccc1=O)N/N=C/c1cccc(Cl)c1 do in these assays?
LmPK inhibitor: -0.9%; Shiga inhibitor: 3.6; Pf growth 48h: 27.4%; CHX counter: -2.0; Pf growth 96h: 0.0%

What do the screens show for `CCOc1cc(CNCCO)cc(Br)c1OCc1ccc(Cl)cc1`?
LmPK inhibitor: 2.8%; Shiga inhibitor: -7.1; Pf growth 48h: inconclusive; CHX counter: -2.0; Pf growth 96h: 11.7µM*

What do the screens show for `Cn1c(=O)oc2cc(S(=O)(=O)NCCC(=O)N3CCN(c4ccccc4F)CC3)ccc21`?
LmPK inhibitor: 1.5%; Shiga inhibitor: -10.9; Pf growth 48h: inconclusive; CHX counter: 3.7; Pf growth 96h: 31.8%

What do the screens show for `COc1cc(/C=C(\C#N)C(=O)Nc2nnc(C(F)(F)F)s2)ccc1OCc1ccc(C(F)(F)F)cc1C(F)(F)F`?
Shiga inhibitor: 12.7; CHX counter: -3.8

What do the screens show for `Cc1ccccc1/C=C/c1cccc[n+]1C`?
LmPK inhibitor: -0.9%; Shiga inhibitor: -4.4; Pf growth 48h: 4.65µM*; CHX counter: -3.2; Pf growth 96h: inconclusive

How did C[N+]1(C)C2CCC1CC(OC(=O)c1c[nH]c3ccccc13)C2 (configuration not stated) do in these assays?
Pf growth 48h: inconclusive; Pf growth 96h: 6.01µM*

Results for CCNc1nc(NC(C)C)nc(OCC)n1 ?
LmPK inhibitor: -3.1%; Shiga inhibitor: -16.1; CHX counter: -1.3; Pf growth 96h: inconclusive

What do the screens show for `COC(=O)N1C(=O)[C@@](c2ccccc2)(C2CCCCC2)N1C(=O)OC`?
LmPK inhibitor: -7.7%; Shiga inhibitor: 13.1; Pf growth 48h: 39.1%; CHX counter: 10.6*; Pf growth 96h: 46.0%

What do the screens show for `COc1ccc(-c2n[nH]c(C)c2-c2ccc(Cl)cc2)c(O)c1`?
LmPK inhibitor: 0.2%; Shiga inhibitor: -11.5; Pf growth 48h: 8.28µM*; CHX counter: 0.7; Pf growth 96h: 10.4µM*

Results for O=C(N/N=C/c1cc([N+](=O)[O-])ccc1O)Nc1ccccc1 ?
LmPK inhibitor: -5.0%; Shiga inhibitor: 14.9; Pf growth 48h: inconclusive; CHX counter: 10.7; Pf growth 96h: -13.9%

How did COc1ccc(-c2nc3c(Br)c(N)c(Br)cc3o2)cc1 do in these assays?
LmPK inhibitor: 22.4µM*; Shiga inhibitor: 19.1; Pf growth 48h: 2.33µM*; CHX counter: 9.5; Pf growth 96h: inconclusive

What do the screens show for `Cc1ccc(/C=C/C(=O)NCCc2c[nH]c3ccccc23)o1`?
LmPK inhibitor: -0.6%; Shiga inhibitor: 1.0; Pf growth 48h: -7.6%; CHX counter: 2.0; Pf growth 96h: 10.0%

How did Oc1ccccc1-c1cc(C(F)(F)C(F)F)nc(-c2ccccc2)n1 do in these assays?
LmPK inhibitor: 4.8%; Shiga inhibitor: -2.9; Pf growth 48h: 3.5%; CHX counter: -0.3; Pf growth 96h: 60.5%

What do the screens show for `CC[C@@]1(O)C(=O)OCc2c1cc1n(c2=O)Cc2cc3c(N)cccc3nc2-1`?
LmPK inhibitor: -2.2%; Shiga inhibitor: -6.6; Pf growth 48h: 1.85µM*; CHX counter: -2.3; Pf growth 96h: 1.17µM*

How did c1ccc(-c2nn3c(-c4ccco4)nnc3s2)nc1 do in these assays?
LmPK inhibitor: -0.1%; Shiga inhibitor: 17.5; Pf growth 48h: 2.3%; CHX counter: -1.7; Pf growth 96h: inconclusive

Results for C=CCOc1ccc(/C=C2/C(=N)N3N=C(CC(=O)N4CCCC4)SC3=NC2=O)cc1OC ?
LmPK inhibitor: 7.1%; Shiga inhibitor: -1.8; Pf growth 48h: 13.1%; CHX counter: -4.5; Pf growth 96h: 24.3%

How did COc1ccc(-n2nc(C(=O)NCC(=O)NCCC3=CCCCC3)c3ccccc3c2=O)cc1 do in these assays?
LmPK inhibitor: 6.1%; Shiga inhibitor: 1.6; Pf growth 48h: inconclusive; CHX counter: 4.7; Pf growth 96h: 12.2%

How did COc1ccc(NC(=O)N2CCc3nc(COc4ccccc4)c4c(c3C2)CO[C@@H](C)C4)cc1 do in these assays?
LmPK inhibitor: -4.2%[11.5 µM]

What do the screens show for `CCCOc1ccc(C(=O)N/N=C/c2c[nH]c3ccc(Br)cc23)cc1`?
LmPK inhibitor: 1.3%; Shiga inhibitor: 26.9; Pf growth 48h: 13.8%; CHX counter: 0.7; Pf growth 96h: inconclusive

How did O=C1c2ccccc2C(=O)N1CCCCSc1nnnn1-c1ccccc1 do in these assays?
LmPK inhibitor: 2.6%; Shiga inhibitor: -18.7; Pf growth 48h: 0.0%; CHX counter: 9.6; Pf growth 96h: inconclusive

Results for Oc1ccc(/C=N/NC(=S)N2CCOCC2)cc1 ?
LmPK inhibitor: -9.7%; Shiga inhibitor: 59.1; Pf growth 48h: 141.9%; CHX counter: 29.6*; Pf growth 96h: inconclusive

Results for Cc1c(Cl)cccc1NC(=O)CCC(=O)NNC(=O)c1ccccc1Cl ?
LmPK inhibitor: -1.1%; Shiga inhibitor: -13.5; Pf growth 48h: 4.5%; CHX counter: 4.0; Pf growth 96h: 43.4%

Results for Cc1ccc(CNC(=O)c2nn(C)c(C)c2[N+](=O)[O-])cc1 ?
LmPK inhibitor: 1.5%; Shiga inhibitor: -2.7; Pf growth 48h: -10.6%; CHX counter: -2.9; Pf growth 96h: -11.1%

How did Nc1ccc(O)c2c1C(=O)c1ccccc1C2=O do in these assays?
LmPK inhibitor: -29.4%; Shiga inhibitor: 36.1*; Pf growth 48h: 101.3%; CHX counter: 22.1*; Pf growth 96h: 126.6%

How did CCOc1ccc(NC(=S)NCc2ccc3c(c2)OCO3)cc1 do in these assays?
LmPK inhibitor: 11.2%; Shiga inhibitor: 22.5; Pf growth 48h: inconclusive; CHX counter: 9.1*; Pf growth 96h: inconclusive

Results for COc1ccccc1-c1cn[nH]c1-c1ccc(OCC(=O)NN)cc1O ?
LmPK inhibitor: 6.6%; Shiga inhibitor: 20.1; Pf growth 48h: inconclusive; CHX counter: 1.0; Pf growth 96h: inconclusive

What do the screens show for `Nc1n[nH]c(-c2ccc([N+](=O)[O-])cc2[N+](=O)[O-])n1`?
LmPK inhibitor: -5.5%; Shiga inhibitor: 5.9; Pf growth 48h: 17.3%; CHX counter: 0.3; Pf growth 96h: 5.8%

From PubChem
